Measurements as given in PubChem BioAssay.

Assay: growth of efflux-deficient E. coli DRC39 – strain DRC39, OD650, 24 h, E. coli filamentation inducers, primary screen (AID 1178);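 also: growth measured as culture turbidity by optical density at 650 nm; test concentration not given here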
Details: E. coli DRC39 acrAB, higher = more signal, called active from +8 up or from −8 down

z-score, inactive:
O=C1c2ccccc2[C@](Cc2ccccc2I)(C(=O)NCc2ccccc2)[C@H](c2ccc(CO)cc2)N1C1CCCCC1 0.852
COc1ccc(C(O)C2C=CC3C(=O)N(C)C(=O)C3N2N2CCCCC2)cc1 (stereo not given) -0.584
C=C1C2CC3C(=C4C(CO[C@@H]4[C@H]4CCCN4S(=O)(=O)c4ccccc4[N+](=O)[O-])C4C(=O)N(C)C(=O)C34)CC2C(=O)N1C (stereo not given in full) -0.579
COCCOC(=O)N1C(=O)[C@@]2(c3cc(C#CC4=CCCCC4)ccc31)[C@H](c1ccc(O)cc1)N1[C@H](c3ccccc3)[C@H](c3ccccc3)OC(=O)[C@H]1[C@@H]2C(=O)Nc1nc2ccccc2s1 -0.61
C[C@H]1C2=C3C(CC[C@H]4C(OCc5ccc(F)cc5C(F)(F)F)OC[C@](C)([C@@H]34)N(C(=O)OC(C)(C)C)C2)C(CO)C1CO (stereo not given in full) -1.36
COCCOC(=O)N1C(=O)[C@@]2(c3cc(C#CC4(O)CCCCCC4)ccc31)[C@H](C(=O)N1CCCCCCC1)[C@H]1C(=O)O[C@H](c3ccccc3)[C@H](c3ccccc3)N1[C@@H]2c1ccc(OCCO)cc1 -0.151
COCCOC(=O)N1C(=O)[C@@]2(c3cc(C#CC4(O)CCCCCC4)ccc31)[C@H](C(N)=O)[C@H]1C(=O)O[C@H](c3ccccc3)[C@H](c3ccccc3)N1[C@@H]2c1ccccc1OCCO -0.735
CC(=O)N1Cc2ccccc2C[C@]2(N=C(c3ccc(OCCCO)cc3)O[C@@H]2c2ccccc2)C1=O 1.55
O=C1OCC=C[C@H]2OC34C=CCN(c5ccc(Cl)cc5)C(=O)[C@H]3N(CCCCCO)C(=O)[C@@H]4[C@@H]12 (stereo not given in full) 0.602
C=C(C(=O)CC[C@H](OC(=O)c1cccnc1)c1cccc(OCCO)c1)C(C)C 0.675
CC(C)C(O)C1C=CC2C(=O)N(C)C(=O)C2N1N(c1ccccc1)c1ccccc1 (stereo not given) -0.841
O=C1O[C@@H](c2ccccc2)[C@@H](c2ccccc2)N2[C@@H](c3ccc(O)cc3)[C@]3(C(=O)Nc4ccccc43)[C@@H](C(=O)Nc3nc4ccccc4s3)[C@H]12 -0.0021
COC(=O)[C@@]1(Cc2ccc(OC)cc2)[C@H]2c3cc(C(=O)N(C)C)n(Cc4ccccc4)c3C[C@H]2CN1C(=O)c1ccccc1 0.111
CC1CC/C=C\[C@H]2OC34C=CCN(CCN5CCOCC5)C(=O)[C@H]3N(CCO)C(=O)[C@@H]4C2C(=O)O1 (stereo not given in full) -0.0987
COC(=O)[C@]1(CCS(=O)(=O)c2ccccc2)N=C(c2ccc(OCCCO)cc2)O[C@@H]1c1ccccc1CN=[N+]=[N-] 0.153
CC(C)(C)OC(=O)CC[C@]1(C(=O)O)N=C(c2ccc(OCCCO)cc2)O[C@H]1c1ccccc1 0.419
O=C1c2ccccc2[C@@]2(Cc3ccccc3N(C3CC3)C2=O)[C@H](c2ccc(CO)cc2)N1C1CCCCC1 0.609
COCCOC(=O)N1C(=O)[C@@]2(c3ccccc31)[C@H](c1ccc(OCCO)cc1)N1[C@H](c3ccccc3)[C@H](c3ccccc3)OC(=O)[C@H]1[C@@H]2C(=O)Nc1nc2ccccc2s1 -0.176
[N-]=[N+]=Nc1ccccc1C[C@@]1(C(=O)O)N=C(c2ccc(OCCCO)cc2)O[C@@H]1c1ccccc1 -0.26
CCCNC(=O)[C@@]1(c2ccc([N+](=O)[O-])cc2)CC(=O)N(C2CCCCC2)[C@@H]1c1ccc(CO)cc1I 0.549
COc1ccc([Si](C)(C)[C@H]2[C@H](CCn3cc([C@H](O)c4ccccc4)nn3)O[C@@]3(C(=O)N(Cc4ccc(N5CCOC5=O)cc4)c4ccccc43)[C@@H]2C)cc1 0.205
COCCCNC(=O)[C@@]1(Sc2ccc(C)cc2)CC(=O)N(Cc2cc(C(F)(F)F)cc(C(F)(F)F)c2)[C@@H]1c1ccc(CO)cc1 0.0881
C=CCC(OC(C)=O)[C@@H]1[C@@H](N(Cc2cc3ccccc3o2)C(=O)Cc2ccc(F)cc2)c2cc(OCCCO)ccc2N1C(=O)c1ccc2ccccc2n1 (stereo not given in full) 0.106
CCCCC(=C=CC[C@@H](O)c1ccc(OCCO)cc1)C[C@@H](O)COCc1ccccc1 1.9
O=C1O[C@@H](c2ccccc2)[C@@H](c2ccccc2)N2[C@@H](c3ccc(O)cc3)[C@]3(C(=O)Nc4ccc(C#CCCO)cc43)[C@@H](C(=O)NC[C@H](O)c3ccccc3)[C@H]12 0.6
